Test [1] in a line: qHTS assay to identify small molecule antagonists of the glucocorticoid receptor (GR) signaling pathway - cell viability counter screen (AID 720693). Further: nearly all actives have a fitted effect of over 55% in size.
Test [2] in a line: qHTS assay for identifying genotoxic compounds that show differential cytotoxicity against isogenic chicken DT40 cell lines with known DNA damage response pathways - wild type cell line (AID 743012). Further: nearly all actives have a fitted effect of over 60% in size. Further: potency means the concentration at half of the fitted maximal effect. Summed up: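 Viability of DNA repair-proficient chicken DT40 cells was assessed by CellTiter-Glo luminescence following 40 h compound exposure at 37 C/5% CO2.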
Test [3] can be described thus: qHTS assay for identifying genotoxic compounds that show differential cytotoxicity against isogenic chicken DT40 cell lines with known DNA damage response pathways - Rev3 mutant cell line (AID 743014). Further: nearly all actives have a fitted effect of over 55% in size. Further: potency means the concentration at half of the fitted maximal effect.
The nature of test [4]: qHTS assay for identifying genotoxic compounds that show differential cytotoxicity against isogenic chicken DT40 cell lines with known DNA damage response pathways - Rad54/Ku70 mutant cell line (AID 743015). Further: nearly all actives have a fitted effect of over 60% in size. Further: potency means the concentration at half of the fitted maximal effect.
Test [5] in a line: qHTS assay to identify small molecule antagonists of the androgen receptor (AR) signaling pathway - cell viability counter screen (AID 743033; further: nearly all actives have a fitted effect of over 45% in size; further: potency means the concentration at half of the fitted maximal effect).
Test [6] deals with Androgen receptor (Homo sapiens) (UniProt P10275). Put plainly: qHTS assay to identify small molecule antagonists of the androgen receptor (AR) signaling pathway (AID 743035; active means well fitted inhibition curve with a large enough effect in the signal ratio in the repeat runs, not every such curve was filed as active; the % refers to the signal ratio). Summed up:
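Reporter HEK293 cells were exposed to compounds and R1881 overnight (16 h, 37C); beta-lactamase activity was then quantified by FRET fluorescence.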

The target is the same in test [7]. In words: qHTS assay to identify small molecule agonists of the androgen receptor (AR) signaling pathway (AID 743036; active means well fitted activation curve with a large enough effect in the signal ratio in the repeat runs, with a control signal flat, not every such curve was filed as active; the % refers to the signal ratio). Summed up:
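Beta-lactamase under UAS control, stably integrated in HEK293 GripTite cells, reports receptor activation. After 16 h compound treatment, cells received FRET substrate for 2 h at room temperature before fluorescence reading.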

The target is the same in test [8]. In words: qHTS assay to identify small molecule agonists of the androgen receptor (AR) signaling pathway using the MDA cell line (AID 743040; further: nearly all actives have a fitted effect of over 20% in size). Summed up:
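Luciferase read-out, ONE-Glo, 30 min RT. Cells: MDA-kb2 AR-luc, MMTV promoter with AR and GR response elements. Compound exposure 16 h, 37C, 0% CO2, after 5 h pre-incubation. qHTS agonist mode.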

The nature of test [9]: qHTS assay to identify small molecule antagonists of the androgen receptor (AR) signaling pathway using the MDA cell line - cell viability counter screen (AID 743041; further: nearly all actives have a fitted effect of over 45% in size). In short, it runs like this:
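Cytotoxicity counter screen: MDA-kb2 AR-luc cells, compound + R1881, 16 h, 37C, 0% CO2; CellTiter-Fluor added at 15.5 h, fluorescence read after 30 min.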

Test [10] addresses Androgen receptor (Homo sapiens) (UniProt P10275). In words: qHTS assay to identify small molecule antagonists of the androgen receptor (AR) signaling pathway using the MDA cell line (AID 743042; further: nearly all actives have a fitted effect of over 55% in size). Summed up: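 MDA-kb2 breast carcinoma cells carrying MMTV-luciferase (AR/GR responsive) were co-treated with compounds and the agonist R1881 for 16 h at 37C. Inhibition read as ONE-Glo luminescence; CellTiter-Fluor fluorescence measured in parallel for cytotoxicity.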

Test [11] in a line: qHTS assay to identify small molecule antagonists of the thyroid receptor (TR) signaling pathway - cell viability counter screen (AID 743064). Further: nearly all actives have a fitted effect of over 50% in size. Further: potency means the concentration at half of the fitted maximal effect. Summed up:
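Compounds were tested on GH3.TRE-Luc cells in the presence of T3 at 1 nM final. Following 23.5 h at 37 °C, cell viability was quantified by CellTiter-Fluor.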

Test [12] is described as follows: qHTS assay to identify small molecule antagonists of the thyroid receptor (TR) signaling pathway (AID 743065). Further: nearly all actives have a fitted effect of over 55% in size. Further: potency means the concentration at half of the fitted maximal effect. Summed up:
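GH3.TRE-Luc rat pituitary cells (two TREs driving luciferase) were dosed with compound, then stimulated with 1 nM T3 (final) for 23.5 h at 37 C. ONE-Glo luminescence was the read-out, with CellTiter-Fluor fluorescence as the cytotoxicity counter-screen.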

Test [13] has as its system thyroid hormone receptor (rat, GH3 cells). Put plainly: qHTS assay to identify small molecule agonists of the thyroid receptor (TR) signaling pathway (AID 743066; calls by dose curve).
Test [14] deals with Estrogen receptor (Homo sapiens) (UniProt P03372). In words: qHTS assay to identify small molecule antagonists of the estrogen receptor alpha (ER-alpha) signaling pathway (AID 743069; active means well fitted curve in the direction sought with a large enough effect in the signal ratio in the repeat runs, not every such curve was filed as active; the % refers to the signal ratio). In short, it runs like this:
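Beta-lactamase FRET fluorescence is read after 2 hr at room temperature with LiveBLAzer B/G substrate. Before that, ER-alpha-bla HEK293 cells sit 4 hr after plating, then receive compound plus 17beta-estradiol and incubate 18 hr at 37C.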

Test [15] is described as follows: qHTS assay to identify small molecule antagonists of the estrogen receptor alpha (ER-alpha) signaling pathway - cell viability counter screen (AID 743074; calls by dose curve;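 further: HEK293 cells carrying ER-alpha-UAS-bla reporter stimulated with 17beta-estradiol; nearly all actives have a fitted effect of over 45% in size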).
Test [16] has as its target Estrogen receptor (Homo sapiens) (UniProt P03372). In words: qHTS assay to identify small molecule agonists of the estrogen receptor alpha (ER-alpha) signaling pathway (AID 743075; calls by dose curve;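 further: HEK293 GripTite cells with ER-alpha and UAS-driven beta-lactamase reporter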).
Test [17] has the same target. In words: qHTS assay to identify small molecule agonists of the estrogen receptor alpha (ER-alpha) signaling pathway using the BG1 cell line (AID 743079). Further: nearly all actives have a fitted effect of over 20% in size.
Test [18] in a line: qHTS assay to identify small molecule antagonists of the estrogen receptor alpha (ER-alpha) signaling pathway using the BG1 cell line (AID 743080; calls by dose curve;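 further: BG1 cells stimulated with 17beta-estradiol alongside compound; series mostly up to about 70 µM; nearly all actives have a fitted effect of over 25% in size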). Summed up: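 Quantitative HTS on the Tox21 10K library: BG1 cells with endogenous ER-alpha and ERE-luciferase reporter, 17beta-estradiol stimulation, 21.5 h compound exposure, luminescence endpoint with parallel fluorescence cytotoxicity counter-read.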

Test [19] can be described thus: qHTS assay to identify small molecule antagonists of the estrogen receptor alpha (ER-alpha) signaling pathway using the BG1 cell line - cell viability counter screen (AID 743081).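 Further: compound given together with 17beta-estradiol as the ER stimulus; nearly all actives have a fitted effect of over 45% in size.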 Further: potency means the concentration at half of the fitted maximal effect.
The next test addresses Aromatase (Homo sapiens) (UniProt P11511). In words: qHTS assay to identify aromatase inhibitors (AID 743083). Further: nearly all actives have a fitted effect of over 55% in size. Further: potency means the concentration at half of the fitted maximal effect.

Where “and” joins values, the source holds several entries; their conditions need not be identical. Equal values may be shown once. Inconclusive results are not listed. The source holds several records for some structures; these can differ, active in one and inactive in another. Calls of active or inactive are those of the source. Unless noted, the call rests on the fitted dose curve; in most records, active means well fitted curve in the direction sought with a large enough effect in the repeat runs; inconclusive means weak or mixed curves; inactive means no such curve, though single readings can be large; an effect the other way counts as inactive or inconclusive.

Estrogen receptor (Homo sapiens), sequence (P03372 whole entry, looked up): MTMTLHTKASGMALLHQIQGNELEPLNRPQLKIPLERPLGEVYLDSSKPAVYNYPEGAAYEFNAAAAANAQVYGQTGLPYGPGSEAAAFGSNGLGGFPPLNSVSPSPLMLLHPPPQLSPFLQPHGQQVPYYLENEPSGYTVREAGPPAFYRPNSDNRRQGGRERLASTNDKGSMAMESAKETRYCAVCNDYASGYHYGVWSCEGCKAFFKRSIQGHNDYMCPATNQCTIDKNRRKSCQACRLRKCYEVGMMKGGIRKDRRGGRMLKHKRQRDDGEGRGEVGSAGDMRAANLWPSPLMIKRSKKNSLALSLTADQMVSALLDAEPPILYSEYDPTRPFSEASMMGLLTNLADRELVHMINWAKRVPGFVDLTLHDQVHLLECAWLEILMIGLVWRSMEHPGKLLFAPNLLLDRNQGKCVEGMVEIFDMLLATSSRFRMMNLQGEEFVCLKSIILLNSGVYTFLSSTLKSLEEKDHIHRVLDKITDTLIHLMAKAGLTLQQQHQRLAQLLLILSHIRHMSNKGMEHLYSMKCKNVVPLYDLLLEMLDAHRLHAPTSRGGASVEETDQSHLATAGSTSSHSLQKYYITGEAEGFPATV
Aromatase (Homo sapiens), sequence (P11511 whole entry, looked up): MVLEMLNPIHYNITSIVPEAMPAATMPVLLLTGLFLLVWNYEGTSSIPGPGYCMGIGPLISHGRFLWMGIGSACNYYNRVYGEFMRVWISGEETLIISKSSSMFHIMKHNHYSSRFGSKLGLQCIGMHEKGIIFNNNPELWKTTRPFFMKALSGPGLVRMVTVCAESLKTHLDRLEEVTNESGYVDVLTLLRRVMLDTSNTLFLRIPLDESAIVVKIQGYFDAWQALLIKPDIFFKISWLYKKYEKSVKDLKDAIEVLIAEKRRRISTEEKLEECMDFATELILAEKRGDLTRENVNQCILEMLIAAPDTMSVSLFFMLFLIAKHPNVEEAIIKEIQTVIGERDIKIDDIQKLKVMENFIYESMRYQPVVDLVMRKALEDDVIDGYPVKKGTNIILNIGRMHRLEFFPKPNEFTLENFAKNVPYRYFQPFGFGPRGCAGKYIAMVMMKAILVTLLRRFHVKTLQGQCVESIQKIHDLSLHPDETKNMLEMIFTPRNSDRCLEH
Androgen receptor (Homo sapiens), sequence (P10275 whole entry, looked up): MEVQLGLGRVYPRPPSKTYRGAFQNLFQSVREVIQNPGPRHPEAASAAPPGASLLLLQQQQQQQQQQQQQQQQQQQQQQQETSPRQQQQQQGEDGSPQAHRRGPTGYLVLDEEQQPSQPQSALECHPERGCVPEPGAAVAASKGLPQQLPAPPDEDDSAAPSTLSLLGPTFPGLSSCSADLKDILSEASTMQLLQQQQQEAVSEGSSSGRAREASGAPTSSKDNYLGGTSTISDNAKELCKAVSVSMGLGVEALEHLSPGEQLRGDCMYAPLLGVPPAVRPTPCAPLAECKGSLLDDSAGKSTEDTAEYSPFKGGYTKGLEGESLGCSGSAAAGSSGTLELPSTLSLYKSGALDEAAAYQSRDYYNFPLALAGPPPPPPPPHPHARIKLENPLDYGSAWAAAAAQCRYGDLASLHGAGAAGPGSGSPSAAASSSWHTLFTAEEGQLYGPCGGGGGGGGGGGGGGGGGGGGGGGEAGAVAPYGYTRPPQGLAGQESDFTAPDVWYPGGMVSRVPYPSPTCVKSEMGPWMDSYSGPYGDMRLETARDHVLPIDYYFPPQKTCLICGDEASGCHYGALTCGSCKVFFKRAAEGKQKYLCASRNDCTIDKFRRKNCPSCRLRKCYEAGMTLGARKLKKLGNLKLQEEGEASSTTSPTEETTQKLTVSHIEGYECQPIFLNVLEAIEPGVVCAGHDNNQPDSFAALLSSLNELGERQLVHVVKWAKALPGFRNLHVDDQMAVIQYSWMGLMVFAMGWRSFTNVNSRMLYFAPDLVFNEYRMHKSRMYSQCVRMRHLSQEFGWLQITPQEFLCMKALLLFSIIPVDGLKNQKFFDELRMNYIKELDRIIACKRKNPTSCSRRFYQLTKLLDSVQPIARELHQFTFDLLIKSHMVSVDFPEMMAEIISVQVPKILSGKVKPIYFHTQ

For the molecule `Cc1cc(=O)[nH]c(C(C)C)n1`, the Potency result in test [1], in test [2], in test [3], in test [4], in test [5] and in [9] was “inactive” each time. For the same molecule, the Potency entry in test [11], in test [12], in test [14], in test [15], in test [16] and in [17] was “inactive” throughout. For the same molecule, the Potency entry (in [18]; in [19]; in the test with Aromatase (Homo sapiens)) was “inactive” in each case. Further, the result in test [6], in test [7], in test [8], in test [10] and in [13] was inactive.
For `CCCCCCCCCCCCOCC1CO1` (centres undefined), the Potency entry in test [1], in test [2], in test [3], in test [4], in [5] and in test [9] was “inactive” in each case. The Potency entry in test [11], in [12], in test [14], in test [15], in test [16] and in test [17] was “inactive” in each case. Besides, the Potency result (in test [18]; in test [19]; with Aromatase (Homo sapiens)) was “inactive” throughout. The call in test [13] was inactive.
As for `CN(CCOc1ccc(CC2SC(=O)NC2=O)cc1)c1ccccn1` (centres undefined), the Potency result in test [1], in test [5], in test [9], in test [11], in test [14] and in [15] was “inactive” throughout. The Potency result in [16], in test [17], in test [18] and in test [19] was “inactive” throughout. The Potency result in test [2] was “inactive and 60.8 µM (active)”; in test [3] it was “inactive and 60.8 µM (active)”; in test [4] it was 27.1 µM (active). In test [13], the molecule was classed as inactive.
Turning to `COC(=O)Nc1nc2ccc(Sc3ccccc3)cc2[nH]1`, the Potency result (in test [1]; in test [5]; in test [9]; in [15]; in test [19]; with Aromatase (Homo sapiens)) was “inactive” each time. For the same molecule, the Potency in test [2] is 403 nM (active) and 217 nM (active); in [3] it was 285 nM (active) and 217 nM (active); in test [4], 403 nM (active) and 386 nM (active); in test [11], 0.202 µM (active); in test [12], 202 nM (active) and 217 nM (active). Also, the outcome in [13] was inactive.
Consider `ClC1=C(Cl)C(Cl)(Cl)C(Cl)=C1Cl`, for which the Potency entry in test [1], in test [5], in [9], in [11], in test [14] and in [16] was “inactive” in each case. Besides, the Potency result in test [17], in [18] and in test [19] was “inactive” in each case. Also, the Potency entry in test [2] is “inactive and 770 nM (active)”; in test [3], “inactive and 864 nM (active)”; in [4], “inactive and 770 nM (active)”; in [12] it was 54.5 µM (active); with Aromatase (Homo sapiens), “inactive and 48.6 µM (active)”. For the same molecule, the result in [13] was inactive.
Turning to `CS(=O)(=O)Nc1ccc([N+](=O)[O-])cc1Oc1ccccc1`, the Potency entry in test [1], in test [2], in test [3], in test [4], in test [5] and in test [9] was “inactive” each time. Further, the Potency result (in [11]; in test [12]; in [15]; in test [19]; in the test with Aromatase (Homo sapiens)) was “inactive” each time. In test [13], the call was inactive.
For the molecule `O=S(=O)(O)CCS`, the Potency entry in [1], in test [2], in test [3], in test [4], in test [5] and in test [9] was “inactive” in each case. Also, the Potency result in test [11], in [12], in [14], in [15], in test [16] and in [17] was “inactive” each time. The Potency entry (in test [18]; in test [19]; with Aromatase (Homo sapiens)) was “inactive” each time. In addition, in test [13], the result was inactive.
Take `Cc1cc(O)c2c(c1)C(=O)c1cc(O)cc(O)c1C2=O`: the Potency entry in [1], in test [9], in test [14], in [15] and in [18] was “inactive” throughout. Further, the Potency in test [2] was 27.3 µM (active); in test [3], “inactive and 38.6 µM (active)”; in [4] it was 1.68 µM (active) and 3.06 µM (active); in [5], 12 µM (active) and inactive; in test [11], “inactive and 30.6 µM (active)”; in test [12], 23.8 µM (active) and 15.4 µM (active). The Potency is 29.9 µM (active) and 24.3 µM (active) in test [19]; 23.8 µM (active) and 54.5 µM (active) in the test with Aromatase (Homo sapiens). Moreover, the result in [13] was inactive.
Take `CCOC(=O)[C@H](CCc1ccccc1)N[C@@H](C)C(=O)N1Cc2ccccc2C[C@H]1C(=O)O`: the Potency result in test [1], in [2], in test [4], in [5], in [9] and in test [11] was “inactive” throughout. In addition, the Potency entry in [14], in test [15], in test [16], in test [17], in test [18] and in [19] was “inactive” in each case. Further, in the test with Aromatase (Homo sapiens), the Potency result is “inactive”. In addition, in test [3], the Potency entry was “inactive and 61.6 µM (active)”. Besides, the molecule was classed as inactive in test [13].
Take `O=Nc1ccc(O)cc1`: the Potency entry in test [1], in test [2], in test [3], in test [4], in test [5] and in test [9] was “inactive” throughout. In addition, the Potency entry in test [11], in [14], in test [15], in test [16], in test [17] and in test [18] was “inactive” each time. Also, the Potency result (in [19]; with Aromatase (Homo sapiens)) was “inactive” each time. Also, the molecule was called inactive in test [6], in [7], in [8], in test [10] and in [13].
For `C=CC(=O)OCCCCCCCC(C)C`, the Potency entry in test [1], in test [5], in test [9], in test [11], in test [12] and in [14] was “inactive” in each case. Moreover, the Potency result (in test [15]; in test [16]; in [17]; in test [18]; in [19]; with Aromatase (Homo sapiens)) was “inactive” each time. Moreover, the Potency entry in test [2] is “inactive and 48.5 µM (active)”; in test [3], “inactive and 54.4 µM (active)”; in test [4], “inactive and 27.3 µM (active)”. Further, the call in [6], in test [7], in test [8], in test [10] and in test [13] was inactive.
As to `CC1(C)O[C@@H]2C[C@H]3[C@@H]4C[C@H](F)C5=CC(=O)CC[C@]5(C)[C@H]4[C@@H](O)C[C@]3(C)[C@]2(C(=O)CO)O1`, the Potency result in test [1], in test [2], in test [3], in test [4], in test [5] and in [9] was “inactive” in each case. Moreover, the Potency result (in [11]; in [12]; in [15]; in [17]; in test [19]; with Aromatase (Homo sapiens)) was “inactive” each time. In addition, the molecule was classed as inactive in [13].
With `CCCCC(CC)C(=O)OCCOCCOCCOC(=O)C(CC)CCCC` (centres undefined), the Potency result in test [1], in [4], in [5], in test [9], in [14] and in [15] was “inactive” in each case. The Potency entry (in [16]; in test [17]; in [18]; in [19]; with Aromatase (Homo sapiens)) was “inactive” in each case. The Potency in [2] is 21.7 µM (active); in test [3], “inactive and 19.3 µM (active)”. Further, the molecule was classed as inactive in test [6], in test [7], in [8], in test [10] and in test [13].
Take `c1ccc2ccccc2c1`: the Potency entry in test [1], in test [2], in test [3], in [4], in test [5] and in test [9] was “inactive” each time. Moreover, the Potency result in test [11], in test [14], in test [15], in test [16], in test [17] and in [18] was “inactive” in each case. The Potency entry (in test [19]; with Aromatase (Homo sapiens)) was “inactive” in each case. For the same molecule, the molecule was classed as inactive in test [13].

These data come from PubChem BioAssay (Tox21).
